In PubChem BioAssay (NCI):
The panel holds about 83,000 compounds, 20% with a hit somewhere; the sample as a whole holds those more often.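 Step 1: grow cells in 96-well plates. Step 2: add test compound at a single concentration. Step 3: incubate 48 h. Step 4: record percent growth.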 Unmarked numbers belong to inactive results. The source made the active and inactive calls. Rule for the calls: active = growth percent below 10; inactive = the rest.

Key:
Assay in all cases: NCI-60 one-dose screen, 48 h (100 = growth as untreated, 0 = no growth, -100 = all killed)
Details in all cases: 10 µM unless noted
DU-145 prostate = tested on: DU-145 prostate
K-562 leukemia = tested on: K-562 leukemia
MALME-3M melanoma = tested on: MALME-3M melanoma
MDA-MB-231 breast = tested on: MDA-MB-231 breast
RXF 393 renal = tested on: RXF 393 renal
SF-268 CNS = tested on: SF-268 CNS
SF-295 CNS = tested on: SF-295 CNS
SF-539 CNS = tested on: SF-539 CNS
UACC-257 melanoma = tested on: UACC-257 melanoma
M14 melanoma = tested on: M14 melanoma

Structure (SMILES)	growth (DU-145 prostate)	growth (K-562 leukemia)	growth (MALME-3M melanoma)	growth (MDA-MB-231 breast)	growth (RXF 393 renal)	growth (SF-268 CNS)	growth (SF-295 CNS)	growth (SF-539 CNS)	growth (UACC-257 melanoma)	growth (M14 melanoma)
Cc1ccc2[nH]c(-c3ccc(S(C)(=O)=O)cc3)c(/C=N/N=C(N)N)c2c1	48%	26.3%	52.4%	67.6%	66.8%	62.1%	43.2%	59.5%	43.1%	32.5%
CCN(CC)c1ccc(/C=C\c2cc(C)c3cc(C)ccc3n2)cc1	61.5%	13.1%	32.9%	54.2%	16.1%	40.2%	24.4%	20.1%	24.4%	15.9%
COc1ccc(C(c2cc(OC)c(OC)c(OC)c2)N2CCN(Cc3ccccc3)CC2)cc1 (stereo not given)	102%	26.4%	74.8%	71%	72.3%	86.4%	68.7%	81.2%	84.2%	52.8%
N#Cc1c(Nc2ccc(F)cc2)n[nH]c1-c1cccs1	113%	99.2%	108%	89.5%	112%	98%	97.7%	98.8%	120%	104%
Fc1ccc2c(c1)c(-c1nc(-c3c[nH]c4ncccc34)cs1)cn2CCCN1CCOCC1	79.8%	1.71% (active)	59.2%	36%	39.5%	50.8%	27.5%	67.3%	83%	34.7%
COc1ccc(C2=NN(C(=O)c3cc(OC)c(OC)c(OC)c3)C(c3ccc(N(C)C)cc3)C2)cc1 (stereo not given)	10.7%	44.2%	84%	9.57% (active)	-18.5% (active)	46.6%	1.04% (active)	-37% (active)	62.6%	2.04% (active)
COc1ccc(C(c2cc(OC)c(OC)c(OC)c2)N2CCCC2)cc1 (stereo not given)	103%	25.3%	85.3%	80.8%	103%	84.3%	69.7%	95.7%	74.6%	60.1%
N=c1c2c(=N)n3c(nc2nc2n1-c1ccccc1Sc1ccccc1-2)sc1cc(Cl)ccc13	32.4%	34.9%	12.7%	32.1%	26.5%	38.3%	12.8%	55.4%	-5.42% (active)	28.8%
N#Cc1c(-c2cccc([N+](=O)[O-])c2)cc(-c2ccc(Nc3nc(Nc4ccc(F)cc4)nc(Nc4ccc(F)cc4)n3)cc2)nc1N	154%	80.3%	94.7%	91.9%	-10.3% (active)	164%	102%	127%	107%	110%
Cc1ccccc1CNc1c2ccccc2nc2ccccc12	30.6%	5.04% (active)	15.2%	39.9%	7.78% (active)	42.9%	29.5%	3.3% (active)	32.7%	13.1%
O=C(CSc1nnc2sc(Nc3cccc(Cl)c3)nn12)c1ccc(F)cc1	104%	90.6%	116%	79.7%	102%	101%	97.2%	102%	102%	96%
O[C@@H](c1cc(C(F)(F)F)nc2c(C(F)(F)F)cccc12)[C@H]1CCCCN1	65.8%	15.8%	99%	14.5%	55.2%	54.7%	95.7%	85.6%	65.5%	71.6%
COc1cc(-c2nc(NC(C)=O)sc2-c2ccnc(NCCNS(=O)(=O)c3ccccc3)n2)ccc1Cl	53.4%	13.8%	27.9%	35.1%	36.7%	38.4%	10.9%	8.69% (active)	47.1%	-20.4% (active)
CN1CCN(c2ccc(NC(=O)c3cncnc3Nc3ccc4c(ccn4Cc4cccc(F)c4)c3)cc2)CC1	54%	2.74% (active)	-82.6% (active)	11.9%	31%	71%	80.8%	45%	65.4%	-59.3% (active)
Clc1ccc(-c2cn3ccsc3n2)c(Cl)c1Cl	76.2%	73.1%	117%	76.1%	95.2%	102%	91.8%	88%	87.7%	98.7%
Cc1cc(N2CCN(C)CC2)nc(NCc2cc(Nc3ccnc4cc(Cl)ccc34)ccc2F)n1	10.5%	2.5% (active)	-76.6% (active)	-56.5% (active)	-70.9% (active)	8.21% (active)	-70.1% (active)	-83.4% (active)	-73.5% (active)	-65% (active)
COc1ccc2c(c1)c(-c1nonc1-c1c[nH]c3ccc(Br)cc13)cn2C	61.2%	11.5%	46.3%	43.4%	67%	48.3%	40.2%	56.6%	64.7%	20.8%
COc1cc(C(=O)C(=O)c2cc(OC)c(O)c(OC)c2)cc(OC)c1O	119%	122%	103%	97.2%	104%	99.3%	109%	97.1%	98.3%	104%
O=C1CCCc2nc3sc4c(=O)n(-c5ccccc5Cl)nnc4c3cc21	111%	102%	102%	93.6%	91.2%	103%	95.1%	103%	85.3%	106%

Structure (SMILES)	growth (DU-145 prostate)	growth (K-562 leukemia)	growth (MALME-3M melanoma)	growth (MDA-MB-231 breast)	growth (RXF 393 renal)	growth (SF-268 CNS)	growth (SF-295 CNS)	growth (SF-539 CNS)	growth (UACC-257 melanoma)	growth (M14 melanoma)
CN(C)c1ccc(/C=C/C(=O)c2ccccc2)cc1	95.9%	32%	82.5%	103%	93.8%	89.7%	92.7%	89.3%	62.9%	76%
N#Cc1c(NC(=O)c2cccs2)[n+]([O-])c2ccc(Cl)cc2[n+]1[O-]	121%	106%	92%	82.7%	127%	106%	93.8%	108%	120%	80.2%
COc1ccc(/C=C/C(=O)c2cc3c(N)c(C(=O)Nc4ccc(OC)cc4)sc3nc2C)cc1	17.5%	17.9%	49.1%	24.7%	-14.4% (active)	39.5%	11.6%	-25.5% (active)	55.3%	10.2%
Oc1c(I)cc(-c2nc3ccccc3s2)cc1CN(Cc1ccccn1)Cc1ccccn1	28.1%	13.1%	11.5%	34.9%	33.3%	20.8%	18.5%	4.13% (active)	0.435% (active)	-27.5% (active)
O=C(CCCCCCN1CC(=O)N2[C@@H](c3ccc(Cl)cc3)c3[nH]c4ccccc4c3C[C@H]2C1=O)NO	73.4%	29.7%	37.2%	50.9%	72.7%	91.2%	80.6%	63.5%	79.7%	59%
COc1ccc(C(C)=O)cc1S(N)(=O)=O	106%	104%	99.3%	103%	102%	101%	94.6%	104%	91.9%	95%
COc1cc(C(=O)c2c(-c3ccccc3)oc3c(OC)cccc23)cc(OC)c1O	23%	13.4%	47.4%	17%	-6.63% (active)	46.5%	2.85% (active)	-13.2% (active)	71.4%	16.3%
CCn1cc(C(=O)NN=C2CCCCCC2)c(=O)c2ccc(C)nc21	89.2%	72%	97.1%	87.1%	100%	84%	77.7%	100%	87.8%	103%
O=C(Nc1ccccc1)c1sc(-c2ccccc2)cc1O	106%	82.6%	84.8%	105%	105%	98.1%	95.3%	90.8%	128%	96.2%
CS(=O)(=O)Cc1cnc(C2OCCO2)s1	106%	125%	92.7%	109%	116%	93.1%	98%	94.7%	98.8%	99.9%
NNC(=S)N/N=C/c1ccccn1	34.5%	19.4%	54.3%	47.2%	25.2%	42.9%	33.5%	11.2%	45.7%	23.7%
CC(=O)c1c(Nc2ccc(F)c(F)c2F)[nH]c2c(F)cc(F)cc2c1=O	18.1%	7.47% (active)	-22.6% (active)	-1.7% (active)	-4.56% (active)	17.9%	-35.3% (active)	1.53% (active)	-18.4% (active)	2.68% (active)
Cn1cc(-c2csc(-c3cn(C(=O)OC(C)(C)C)c4ccccc34)n2)c2ccnc(Cl)c21	74.1%	68.1%	90%	38.3%	63.6%	71.8%	62.4%	68.3%	59.5%	79%
O=C(O)CCCn1c(SCc2c(Cl)cccc2Cl)nc2ccsc2c1=O	3.54% (active)	9.27% (active)	47.7%	42%	-27.9% (active)	39.5%	14.6%	-20.1% (active)	68.4%	-11.1% (active)
CC/C(Cc1ccccc1)=C(\c1ccc(OCCN2CCCCCC2)cc1)c1ccc(OC(=O)NCc2ccccc2)cc1	83.2%	-11.8% (active)	61.3%	74.4%	77.4%	77.3%	107%	79.7%	77.6%	56.3%
Cc1nn(-c2ccccc2)c(/N=C/N(C)C)c1/C=C/C(=O)c1ccc(Cl)cc1	122%	59.6%	90.1%	77.2%	97.8%	118%	106%	101%	119%	94.7%
CCOC(=O)c1c(NC(=O)c2ccc(OC)cc2)sc2c(CN(C)C)c(O)ccc12	84.3%	24.1%	-57.5% (active)	79.1%	53.6%	98%	82.3%	68.8%	-58% (active)	-69.4% (active)
CC1=NN(c2ccc(Cl)cc2)CC1(C)N=O (stereo not given)	83.9%	40.1%	68.5%	78.3%	32.7%	94.9%	101%	91%	90%	64.9%
